This note sets out measurements from publication PMC5540273 (PLoS ONE, 2017).

Test systems include INSRR; INSR; IRAK1; IRAK3; IRAK4; ITK; KIT-autoinhibited; KIT; LATS1; LATS2.
What all share (conditions): concentration: 1 μM, replicates: in singlicate; n = 1
Another assay relates to T1, IKK-alpha.
T1 construct: gene CHUK

The test system of another assay is T2, IKK-beta.
T2 construct: gene IKBKB

The test system of a further assay is T3, IKK-epsilon.
T3 construct: gene IKBKE

In assay [1] the test system is JAK1(JH1domain-catalytic).
In assay [2] the test system is JAK1(JH2domain-pseudokinase).
The test system of assay [3] is JAK2(JH1domain-catalytic).
Assay [4] concerns JAK3(JH1domain-catalytic).
The test system of a further assay is T4, JNK1.
T4 construct: gene MAPK8

The next assay has as its system T5, JNK2.
T5 construct: gene MAPK9

Another assay deals with T6, JNK3.
T6 construct: gene MAPK10
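Note: KINOMEscan kinase panel screen.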

For the compound `Nc1n[nH]c2cnc(-c3ccccc3)cc12` [SB-642124], the “%Inh” value with IKK-alpha stood at 55%; in the assay with IKK-beta it was 64%; in the assay on IKK-epsilon it was 13%; in the assay with INSRR, 100%; in the assay with INSR it was 0%; with IRAK1, 49%. Further, the “%Inh” value is reported as 3% in the assay on IRAK3; 32% with IRAK4; 13% in the assay on ITK; 37% in [1]; 0% in assay [2]; 75% in assay [3]. In addition, the “%Inh” value in assay [4] is listed as 91%; in the assay with JNK1, 13%; in the assay with JNK2, 0%; in the assay on JNK3, 6%; with KIT-autoinhibited, 12%; in the assay on KIT, 0%. The “%Inh” value is 0% in the assay on LATS1 and 2% in the assay on LATS2.

Consider `Cl.Cl.NCC(NCc1ccc(-c2ccnc3[nH]ccc23)s1)c1ccccc1` (stereo not shown) [GSK1321565], for which the “%Inh” value in the assay with IKK-alpha turned out to be 68%; in the assay on IKK-beta it was 74%; in the assay on IKK-epsilon it was 39%; in the assay on INSRR, 0%; in the assay on INSR, 0%; in the assay with IRAK1, 71%. Further, the “%Inh” value in the assay on IRAK3 worked out at 20%; with IRAK4, 7%; in the assay on ITK it was 13%; in assay [1], 29%; in assay [2], 0%; in assay [3] it was 96.9%. Also, the “%Inh” value in assay [4] is recorded as 100%; in the assay on JNK1, 24%; in the assay with JNK2, 14%; in the assay with JNK3, 4%; in the assay on KIT-autoinhibited, 0%; in the assay with KIT it was 25%. For the same compound, the entries for the “%Inh” value with LATS1 and in the assay on LATS2 were 62% and 95%, respectively.

Consider `O=C(Nc1n[nH]c2nc(-c3ccc(O)cc3)ccc12)C1CC1` [SB-710363], for which the “%Inh” value amounted to 0% in the assay with IKK-alpha; 0% in the assay on IKK-beta; 7% with IKK-epsilon; 0% with INSRR; 0% with INSR; 0% with IRAK1. Moreover, the “%Inh” value worked out at 0% in the assay on IRAK3; 0% with IRAK4; 0% in the assay on ITK; 6% in assay [1]; 33% in assay [2]; 53% in assay [3]. Besides, the “%Inh” value in [4] is listed as 62%; in the assay with JNK1, 25%; with JNK2, 13%; in the assay on JNK3, 2%; in the assay with KIT-autoinhibited it was 0%; with KIT, 12%. Further, the “%Inh” value in the assay with LATS1 amounted to 17%; in the assay on LATS2, 10%.

For `COc1cc(Nc2ncc3c(C)nc(-c4cc5ccccc5[nH]4)n3n2)cc(OC)c1OC` [GW869516], the “%Inh” value is reported as 0% in the assay with IKK-alpha; 0% in the assay with IKK-beta; 0% in the assay with IKK-epsilon; 53% in the assay with INSRR; 4% in the assay with INSR; 2% with IRAK1. For the same compound, the “%Inh” value was determined as 20% with IRAK3; 0% in the assay with IRAK4; 43% with ITK; 0% in assay [1]; 98.5% in [2]; 54% in [3]. Besides, the “%Inh” value in assay [4] is 11%; in the assay with JNK1, 11%; in the assay with JNK2, 0%; in the assay with JNK3 it was 0%; in the assay with KIT-autoinhibited, 22%; with KIT, 72%. Moreover, the “%Inh” value in the assay with LATS1 and in the assay with LATS2 was 0% in each case.

Take `COc1cc(Nc2nccc(-c3c(-c4cccc(NC(=O)c5c(F)cccc5F)c4)nn4ncccc34)n2)cc(OC)c1OC` [GSK327238]: the “%Inh” value in the assay on IKK-alpha was determined as 0%; in the assay with IKK-beta, 0%; in the assay with IKK-epsilon, 23%; in the assay on INSRR it was 93%; in the assay with INSR, 64%; in the assay with IRAK1, 0%. The “%Inh” value is given as 74% in the assay on IRAK3; 0% in the assay on IRAK4; 5% with ITK; 17% in assay [1]; 0% in assay [2]; 6% in assay [3]. Moreover, the “%Inh” value is 59% in assay [4]; 39% with JNK1; 71% in the assay with JNK2; 23% with JNK3; 31% in the assay on KIT-autoinhibited; 100% with KIT. Also, the results for the “%Inh” value in the assay on LATS1 and in the assay on LATS2 were 44% and 28%, respectively.

Consider `COc1ccc(CNC(=O)NC2CCN(c3ccnc(Nc4ccc(F)cc4)n3)CC2)cc1` [GSK1379788], for which the “%Inh” value in the assay with IKK-alpha amounted to 1%; with IKK-beta it was 0%; in the assay on IKK-epsilon, 11%; in the assay on INSRR, 0%; with INSR, 0%; in the assay with IRAK1 it was 17%. The “%Inh” value with IRAK3 is 24%; in the assay with IRAK4 it was 0%; in the assay on ITK, 0%; in assay [1], 11%; in [2], 0%; in assay [3] it was 9%. The “%Inh” value was found to be 0% in assay [4]; 11% with JNK1; 5% in the assay with JNK2; 0% in the assay on JNK3; 0% in the assay on KIT-autoinhibited; 19% in the assay on KIT. For the same compound, the “%Inh” value came to 7% in the assay on LATS1 and 8% with LATS2.

As for `Cc1ccc(C(=O)Nc2ccc(Nc3ccnc4cc(-c5nccs5)ccc34)cc2O)cc1.Cl` [GW494702], the “%Inh” value in the assay on IKK-alpha is 20%; with IKK-beta, 7%; with IKK-epsilon, 0%; with INSRR it was 1%; in the assay on INSR, 100%; in the assay on IRAK1 it was 22%. The “%Inh” value in the assay with IRAK3 is recorded as 2%; in the assay with IRAK4 it was 5%; in the assay with ITK, 0%; in assay [1], 0%; in assay [2], 0%; in [3], 25%. Further, the “%Inh” value in assay [4] stood at 0%; in the assay on JNK1, 18%; with JNK2, 3%; with JNK3, 9%; in the assay with KIT-autoinhibited, 0%; in the assay on KIT, 73%. For the same compound, the “%Inh” value in the assay on LATS1 and in the assay on LATS2 was 0% in each case.

Turning to `Cc1ccc(C)c(NC(=O)NC2CCN(c3ccnc(Nc4ccc(F)cc4)n3)C2)c1` (stereo not shown) [GSK1379720], the “%Inh” value with IKK-alpha is on record as 32%; in the assay with IKK-beta, 18%; with IKK-epsilon, 3%; with INSRR it was 0%; in the assay on INSR, 0%; in the assay on IRAK1, 40%. Moreover, the “%Inh” value is recorded as 0% in the assay on IRAK3; 20% in the assay with IRAK4; 5% with ITK; 12% in [1]; 0% in [2]; 0% in [3]. Moreover, the “%Inh” value worked out at 0% in [4]; 45% with JNK1; 10% in the assay with JNK2; 0% in the assay with JNK3; 0% in the assay on KIT-autoinhibited; 14% with KIT. Besides, the “%Inh” value in the assay on LATS1 worked out at 12%; in the assay with LATS2, 0%.
